Hits are enriched below; roughly 11% of the tested compounds scored in any of these assays.
3T3 cytotox: kills NIH 3T3 cells; NIH 3T3 viability, CellTiter-Glo ATP luminescence, 48-72 h; actives 4.3% (n = 94,000); Potency, µM (series often up to 96.7 µM), for the others: at the top dose activity change, negative = cytotoxicity, hits mostly inhibitors; further: on the % scale 0 is the no-effect control and ±100 the full control effect; nearly all actives have a fitted effect of over 55% in size
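First NIH 3T3 cells are plated at 400 cells/well; next compound is pinned in; then plates incubate 48 or 72 hr at 37 °C; finally CellTiter-Glo is added and luminescence read after 10 min.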
HEK cytotox: kills HEK 293 cells. HEK 293 viability, ATP luminescence (CellTiter-Glo), 48-72 h. Potency, µM (titrated, usually from 115 µM), without a hit: top-dose activity change, negative = cytotoxicity, actives largely listed as inhibitors. actives 6.6% (n = 94,000). AID 1345083; further: on the % scale 0 is the no-effect control and ±100 the full control effect; nearly all actives have a fitted effect of over 60% in size
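Pintool-delivered compounds were incubated with HEK 293 cells (250 cells/well) at 37 degree Celsius for 48 or 72 hr. ATP-dependent luminescence (CellTiter-Glo) then reported remaining viable cells.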
FLuc inh-1: Photinus pyralis luciferase inhibition; purified P. pyralis luciferase, luminescence, biochemical; Potency, µM (series often up to 115 µM), most hits filed as inhibitors; actives 2.5% (n = 76,000); AID 1347043; further: on the % scale 0 is the no-effect control and ±100 the full control effect; nearly all actives have a fitted effect of over 65% in size
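Luminescence read by CCD imaging after purified firefly luciferase (10nM final) was added to substrate buffer holding 10uM D-luciferin and 10uM ATP, pH 7.5, pre-dosed with compound.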
NPR1 antag: antagonists of human natriuretic peptide receptor Npr1 | actives 1.6% (n = 76,000) | P16066 | Potency, µM (doses to about 46.3 µM), inactives show top-dose activity change, negative = inhibition, most hits filed as inhibitors | AID 1347048 | HEK293 hNpr1 GloSensor cGMP, ANP-stimulated luminescence; calls by dose curve; further: on the % scale 0 is the no-effect control and ±100 the full control effect; nearly all actives have a fitted effect of over 60% in size
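Compound pre-incubated 30 min at room temperature on GloSensor-loaded HEK293 cells stably carrying hNpr1 and the pGS-40F cGMP biosensor. Stimulation uses hNppA at 0.1 nM final; luminescence is taken at baseline and 20 min post-agonist.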
FLuc SDR no ATP: firefly luciferase binding stabilization, ATP absent. shares compounds with FLuc inh-1. Purified FLuc-C-HiBiT, Nano-Glo HiBiT luminescence, no ATP. Potency, µM (series often up to 32.7 µM), without a hit: at the top dose activation (signal gain), actives largely listed as activators. actives 7.8% (n = 1,300). AID 1963318; further: nearly all actives have a fitted effect of over 55% in size
FLuc SDR ATP: binders stabilizing firefly luciferase, plus ATP; shares compounds with FLuc inh-1; purified FLuc-C-HiBiT + ATP, HiBiT complementation luminescence; Potency, µM (titrated, usually from 32.7 µM), inactives show at the top dose activation (gain of signal), most hits filed as activators; actives 8.7% (n = 1,300); AID 1963319;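 further: signal reports ligand binding via conformational change of the enzyme rather than luciferase catalysis; % of control where 0% means no effect; nearly all actives have a fitted effect of over 55% in size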
FLuc inh-2: blocks firefly luciferase enzymatic activity; AID 1963320; shares compounds with FLuc inh-1; Potency, µM (doses to about 32.7 µM), for the others: at the top dose activity change, negative = inhibition, most hits filed as inhibitors; actives 42% (n = 1,300); purified FLuc-C-HiBiT enzyme, luciferin luminescence; further: on the % scale 0 is the no-effect control and ±100 the full control effect; nearly all actives have a fitted effect of over 70% in size
Starred values were filed as active, the others as inactive; i = inactive; ? = inconclusive; · = no result shown; [ ] = remark or other dose. Unless noted, the call rests on the fitted dose curve; in most records, active means well fitted curve in the direction sought with a large enough effect; inconclusive means small, poorly fitted or top-dose-only effect, or another doubt; inactive means no such curve, though single readings can be large; an effect the other way counts as inactive or inconclusive. Potency means the concentration at half of the fitted maximal effect.

SMILES	3T3 cytotox	HEK cytotox	FLuc inh-1	NPR1 antag	FLuc SDR no ATP	FLuc SDR ATP	FLuc inh-2
O=Cc1cccc(-c2ccc(OC(F)(F)F)cc2)c1	?	-25%[172 µM]	·	·	·	·	·
O=C(O)CCC(=O)N1Cc2ccccc2CC2(CCCN2Cc2ccccc2)C1 (centres undefined)	-6%	-2%	·	·	·	·	·
COc1ccc(CN2CCOC[C@H](OCC(=O)N(C)C)C2)cc1	i	i	i	0%[70.6 µM]	18%[49.3 µM]	10%[49.3 µM]	-1%[49.3 µM]
Oc1cc(-c2nc3ccccc3s2)cc2c1OCCN(Cc1cccn1-c1ccc(Cl)cn1)C2	·	·	·	·	16%	13%	-10%
c1cn(-c2ccc(-c3nc(C4CCOC4)no3)cc2)cn1 (centres undefined)	-20%	-4%	i	-1%	·	·	·
CCOc1cc2sc(N3CCC(C(=O)Nc4ccc(C(C)C)cc4)CC3)nc2cc1Br	·	·	·	·	16%	?	7µM*
COc1ccc(-c2noc(-c3ccc(N4CCN(C)CC4)c([N+](=O)[O-])c3)n2)cc1	·	·	·	·	21%	13%	?
C[C@@H]1C(=O)O[C@H]2[C@H]1CC[C@@]1(C)Cc3sc(NCc4ccccc4)nc3[C@@H](C)[C@H]21	?	?	3.5µM*	?	?	17%[49.3 µM]	7.2µM*
O=C(CSc1nccn1Cc1ccco1)Nc1ccc(OC(F)(F)F)cc1	·	·	·	·	13%	11%	?
Cc1ccc(-n2ncc3c(N4CCCCC4)ncnc32)cc1Cl	·	·	·	·	8.8µM*	1.8µM*	0.79µM*
Cc1ccc(-n2ncc3c(N4CCCCC4)ncnc32)cc1	·	·	·	·	1.8µM*	1.1µM*	0.2µM*
Cc1ccc(-n2ncc3c(N4CCCCCC4)ncnc32)cc1Cl	·	·	·	·	?	?	0.7µM*
O=C(NCCCn1nnc2ccccc21)C1CC(=O)N(Cc2ccccn2)C1 (centres undefined)	2%	i	i	3%	·	·	·
O=C(Cc1ccccc1Cl)N1CCC(Cc2nc(-c3ccccc3)no2)CC1	?	?	i	?	·	·	·
Cc1ccc(NC(=O)Nc2ccc(C)n(CC(=O)NC(C)(C)C)c2=O)cc1	-18%	?	4µM*	0%	?	?	3.9µM*
O=C(Nc1nc2ccccc2s1)c1ccc2c(c1)OCCN(CCC(F)(F)F)C2	?	20µM*	13µM*	?	13%[49.3 µM]	10%[49.3 µM]	?
COc1ccc(-c2nc3c4cnn(-c5ccccc5F)c4ncn3n2)cc1	·	·	·	·	15%	12%	?
Cc1nnc(-c2cc(-c3cnn(C)c3)ccn2)n1C1CCCCC1	?	2%[172 µM]	i	0%[70.6 µM]	·	·	·
C=CCNC(=O)[C@@H]1Cc2cn(CC=C)c3cccc(c23)[C@H](CC(C)C)N1	?	?	i	-2%[70.6 µM]	·	·	·
c1cncc(Nc2cc3c(cn2)CN(Cc2cnc[nH]2)CCN3)c1	·	·	·	·	11%	9%	-8%
CNC(=O)c1cccc(-c2cnc(NC(=O)c3ccncc3)c3c2CCO3)c1	?	-15%[172 µM]	13µM*	-15%[70.6 µM]	23%[49.3 µM]	?	?
CCOc1cccc2cc(-c3nc4ccc(C(=O)O)cc4[nH]3)c(=O)oc12	·	·	·	·	?	0.16µM*	0.16µM*
c1cncc(CNC[C@H]2Cn3c(-c4ccc5c(c4)OCCO5)cnc3CO2)c1	?	-24%[172 µM]	i	-1%[70.6 µM]	·	·	·

Compound activity from PubChem.
